Assay [1] addresses Glutathione peroxidase 1 (Homo sapiens) (UniProt P07203). The assay can be described thus: Primary qHTS Assay for Inhibitors of Recombinant Selenoprotein Glutathione Peroxidase 1 (GPX1) (AID 1845191). Further: nearly all actives have a fitted effect of over 65% in size. On activity, negative = inhibition: on the % scale 0 is the no-effect control and ±100 the full control effect. The conditions noted are these: recombinant GPX1, GR-coupled NADPH fluorescence, 15 min; series mostly up to 48.8 µM. In a few lines:
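Recombinant GPX1 (10 nM final) was preincubated with compound for 30 min at room temperature, then reacted with 1 mM GSH, 0.5 mM CHP, 0.5 mM NADPH and 100 nM glutathione reductase; NADPH fluorescence (340/450 nm) was read at 0 and 15 min.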
A general note: qHTS replaces the single test concentration by a dilution series.

The target in assay [2] is Phospholipid hydroperoxide glutathione peroxidase GPX4 (Homo sapiens) (UniProt P36969). As to the kind of experiment: Primary qHTS Assay for Inhibitors of Recombinant Selenoprotein Glutathione Peroxidase 4 (GPX4) (AID 1845192). Further: nearly all actives have a fitted effect of over 65% in size. As to conditions: recombinant GPX4, GR-coupled NADPH fluorescence, 15 min; series mostly up to 50 µM. The method in brief: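 GR-coupled readout: 100 nM GR, 1 mM GSH, 0.5 mM NADPH; NADPH fluorescence (ex 340/em 450 nm) read at t=0 and after 15 min RT. GPX4 200 nM, preincubated 30 min with compound; substrate 0.5 mM CHP.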
Phospholipid hydroperoxide glutathione peroxidase GPX4 (Homo sapiens), sequence (P36969 whole entry, looked up): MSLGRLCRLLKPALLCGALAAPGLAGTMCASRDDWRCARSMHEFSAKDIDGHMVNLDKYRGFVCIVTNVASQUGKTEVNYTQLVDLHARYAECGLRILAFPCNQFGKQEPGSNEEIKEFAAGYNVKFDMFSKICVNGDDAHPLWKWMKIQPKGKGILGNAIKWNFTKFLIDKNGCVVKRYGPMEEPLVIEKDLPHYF

Assay [3] deals with Luciferin 4-monooxygenase (Photinus pyralis) (UniProt P08659). As to the kind of experiment: Primary firefly luciferase (FLuc) qHTS assay for identification of artifact compounds. (AID 1845220). Further: nearly all actives have a fitted effect of over 60% in size. Further: potency means the concentration at half of the fitted maximal effect. As to conditions: purified firefly luciferase, luminescence, 5 min; series mostly up to 54.1 µM. The method in brief:
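qHTS, 15 min compound preincubation with substrate (10 uM luciferin, 10 uM ATP) at RT, then 10 nM FLuc; 5 min; luminescence; % inhibition vs no-enzyme/DMSO controls, 4-parameter Hill fit.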

The nature of assay [4]: Primary fluorescence-based thiol-reactive (MSTI) qHTS assay for identification of artifact compounds. (AID 1845221). Further: nearly all actives have a fitted effect of over 65% in size. Further: potency means the concentration at half of the fitted maximal effect.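 On activity change, negative = thiol reactive: thiol-reactive compounds lower the probe fluorescence signal.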 The conditions noted are these: MSTI thiol-reactivity probe, 1 h; series mostly up to 53.8 µM. The method in brief:
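Curve-fitted percent inhibition (4-parameter Hill) derived from fluorescence, Ex 525/Em 598 nm, scaled with Acetyl-MSTI and MSTI; 1 h incubation at room temperature.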

The subject of assay [5] is Nanoluciferase (engineered Oplophorus gracilirostris luciferase). As to the kind of experiment: Primary Nanoluciferase (NLuc) qHTS assay for identification of artifact compounds. (AID 1845222).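 Further: 0% = DMSO and -100% = no enzyme.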 The conditions noted are these: NLuc-conditioned medium, Nano-Glo luminescence, 5 min; series mostly up to 54.1 µM. The method in brief:
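Luminescence read-out of secreted NLuc in S16 cell conditioned medium (1:55); compounds tested with 15 min RT preincubation, then Nano-Glo substrate 1:100, 5 min. % inhibition vs no-enzyme and DMSO controls, 4-parameter Hill fit.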

Assay [6] can be described thus: Primary redox qHTS assay for identification of artifact compounds. (AID 1845223).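 Further: 0% = DMSO and 100% = reference compound.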 As to conditions: Amplex Red/HRP redox cycling with DTT, fluorescence; series mostly up to 53.8 µM. In a few lines: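 Amplex Red (25 uM) and HRP (250 mU/mL) in HBSS, with compounds for 15 min, then 250 uM DTT for 30 min, room temperature, dark. Fluorescence 525/598 nm read; normalized to DMSO and 10 uM DA3003; Hill fit.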

Structures are written as SMILES. Unmarked numbers belong to inactive results. Records with an inconclusive call do not appear. Active and inactive are the calls of the source. The call rests on the fitted dose curve; in most records, active means well fitted curve in the direction sought with a large enough effect; inconclusive means small, poorly fitted or top-dose-only effect, or another doubt; inactive means no such curve, though single readings can be large; an effect the other way counts as inactive or inconclusive.

Glutathione peroxidase 1 (Homo sapiens), sequence (P07203 whole entry, looked up): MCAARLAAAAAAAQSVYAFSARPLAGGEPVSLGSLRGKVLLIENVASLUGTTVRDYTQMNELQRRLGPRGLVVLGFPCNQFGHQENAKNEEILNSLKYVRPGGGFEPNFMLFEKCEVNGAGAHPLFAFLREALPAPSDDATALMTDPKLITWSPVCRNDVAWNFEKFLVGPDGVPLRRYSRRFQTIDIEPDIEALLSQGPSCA

For `COc1cc([C@H]2c3cc(O)c(OC)cc3C[C@@H](CO[C@@H]3O[C@H](CO)[C@@H](O)[C@H](O)[C@H]3O)[C@@H]2CO)ccc1O`, the Potency result in assay [1], in assay [2], in assay [3], in assay [5] and in assay [6] was “inactive” throughout. Further, the Potency in assay [4] was 8.22 µM (active).

Take `COc1c2ccoc2cc2oc(CO[C@@H]3O[C@H](CO)[C@@H](O)[C@H](O)[C@H]3O)cc(=O)c12`: the Potency entry in assay [1], in assay [2], in assay [3], in assay [4], in assay [5] and in assay [6] was “inactive” throughout.

Take `CCCCCCOc1cc2c(cc1N(C)c1ncc(C(=O)O)cn1)C(C)(C)CCC2(C)C`: the Potency result in assay [1], in assay [2], in assay [3], in assay [4], in assay [5] and in assay [6] was “inactive” in each case.

Take `N#Cc1cnc2cnc(NCc3cccnc3)cc2c1Nc1ccc(F)c(Cl)c1`: the Potency result in assay [1], in assay [2], in assay [3], in assay [4], in assay [5] and in assay [6] was “inactive” each time.

On to `C/C(=C\CC[C@@H](C)[C@H]1CC(O)[C@@]2(C)C3CC[C@H]4C(C)(C)[C@@H](OC5OCC(O)C(O)C5OC5OC(CO)C(O)C(O)C5O)CC[C@@]45C[C@@]35CC(O)[C@]12C)C(=O)O` (stereo partly drawn), for which the Potency entry in assay [1], in assay [2], in assay [3], in assay [4], in assay [5] and in assay [6] was “inactive” in each case.

`C/C1=C\CCC(C)CCO[C@@H]2O[C@H](CO[C@@H]3OC[C@H](O)[C@H](O)[C@H]3OC1=O)[C@@H](O)[C@H](O)[C@H]2O` (stereo partly drawn): the Potency result in assay [1], in assay [2], in assay [3], in assay [5] and in assay [6] was “inactive” each time. In addition, the Potency in assay [4] is 8.22 µM (active).

Consider `C=C(F)c1sc(CNCCCNc2cc(=O)c3ccccc3[nH]2)c(C)c1Br`, for which the Potency entry in assay [1], in assay [2], in assay [3], in assay [4], in assay [5] and in assay [6] was “inactive” throughout.

For the molecule `C=C[C@H]1C(O[C@@H]2O[C@H](CO)[C@@H](O)[C@H](O)[C@H]2O)OC=C2C(=O)N3CCc4c([nH]c5ccccc45)[C@H]3C[C@H]21` (stereo partly drawn), the Potency entry in assay [1], in assay [2], in assay [3], in assay [4], in assay [5] and in assay [6] was “inactive” throughout.

In the case of `O=C(O)COCCN1CCN([C@H](c2ccccc2)c2ccc(Cl)cc2)CC1`, the Potency entry in assay [1], in assay [2], in assay [3], in assay [4], in assay [5] and in assay [6] was “inactive” in each case.

In the case of `C=C(C(=O)OC)C1C(O)CC2(C)C(O)CCC(=O)C2C1O` (stereo not drawn), the Potency result in assay [1], in assay [2], in assay [3], in assay [4], in assay [5] and in assay [6] was “inactive” in each case.

On to `CC(=O)C1=CCC2C3CCC4CC(O[C@@H]5O[C@H](CO)[C@@H](O[C@@H]6O[C@@H](C)[C@H](O)[C@@H](O)[C@H]6O)[C@H](O)[C@H]5O[C@@H]5O[C@H](CO)[C@@H](O)[C@H](O)[C@H]5O)CCC4(C)C3CCC12C` (stereo partly drawn), for which the Potency entry in assay [1], in assay [2], in assay [3], in assay [4], in assay [5] and in assay [6] was “inactive” each time.

Take `CC1CCC2C(C(=O)O)=COC(O[C@@H]3O[C@H](CO)[C@@H](O)[C@H](O)[C@H]3O)C12` (stereo partly drawn): the Potency result in assay [1], in assay [2], in assay [3], in assay [5] and in assay [6] was “inactive” throughout. In addition, in assay [4], the Potency was 5.85 µM (active).

Consider `CCCCNc1ncc2c(-c3ccc(F)cc3)nn(CC3CCC(N)CC3)c2n1` (stereo not drawn), for which the Potency entry in assay [1], in assay [2], in assay [3], in assay [4], in assay [5] and in assay [6] was “inactive” in each case.

Turning to `C[C@@H]1O[C@@H](O[C@H]2[C@H](O[C@H]3[C@H](O[C@H]4CC[C@@]5(C)C(CC[C@]6(C)C5CC=C5[C@@H]7CC(C)(C)C[C@@H](O)[C@]7(C)CC[C@]56C)[C@@]4(C)CO)O[C@H](C(=O)O)[C@@H](O)[C@@H]3O)OC[C@H](O)[C@@H]2O)[C@H](O)[C@H](O)[C@H]1O` (stereo partly drawn), the Potency result in assay [1] and in assay [2] was “inactive” in each case. Besides, in assay [3], the outcome was “inactive [at 11.6 µM]”. Further, the activity change, negative = thiol reactive in assay [4] was 129% [at 11.5 µM]. Moreover, in assay [5], the activity, negative = inhibition is -0.768% [at 11.6 µM]. Further, in assay [6], the redox activity (% of DA3003) was 17.9% [at 11.5 µM].

Regarding `CNC(=O)c1cc(Oc2ccc3nc(N[C@@H]4CCCC[C@H]4O)sc3c2)ccn1`, the Potency result in assay [1], in assay [2], in assay [4], in assay [5] and in assay [6] was “inactive” each time. Further, the Potency in assay [3] was 12 µM (active).

For `CC(C)[C@H]1CC[C@@]2(O)COC(=O)[C@H]2[C@@H]1/C=C(\CO)C(=O)O`, the Potency entry in assay [1], in assay [2], in assay [3], in assay [4], in assay [5] and in assay [6] was “inactive” in each case.

As to `C=CC[C@]12C[C@@H](OC)C(=O)C(OC)=C1O[C@@H](c1cc(OC)c3c(c1)OCO3)[C@@H]2C`, the Potency result in assay [1], in assay [2], in assay [3], in assay [4], in assay [5] and in assay [6] was “inactive” in each case.

In the case of `CC1CC2OC3(OC2C(C)(C)O)C1C1(C)CCC24CC25CCC(O[C@@H]2OC[C@@H](O)[C@H](O)[C@H]2O)C(C)(C)C5CC=C4C1(C)C3O` (stereo partly drawn), the Potency entry in assay [1], in assay [2], in assay [3], in assay [4], in assay [5] and in assay [6] was “inactive” in each case.

As for `CC1(C(=O)O)CCCC2(C)C3CCC4CC3(CCC12)CC4=O` (stereo not drawn), the Potency result in assay [1], in assay [2], in assay [3], in assay [4], in assay [5] and in assay [6] was “inactive” each time.

Turning to `C[C@@H](Oc1cc(-n2cnc3ccc(OC4CCN(C)CC4)cc32)sc1C(N)=O)c1ccccc1C(F)(F)F`, the Potency result in assay [1], in assay [2], in assay [3], in assay [4] and in assay [5] was “inactive” throughout.

In the case of `COC(=O)[C@@]1(c2ccc(C)cc2)C[C@H]1CN1CCC(O)(c2ccccc2)CC1`, the Potency result in assay [1], in assay [2], in assay [3], in assay [4], in assay [5] and in assay [6] was “inactive” throughout.

Regarding `CC(C)CNCc1ccc(-c2ccccc2S(=O)(=O)N2CCCC2)cc1`, the Potency entry in assay [1], in assay [2], in assay [3], in assay [4], in assay [5] and in assay [6] was “inactive” throughout.

Regarding `C=C(C)C1CCC2(C(=O)O)CCC3(C(=O)O)C(CCC4C5(C)CCC(O)C(C)(C(=O)O)C5CCC43C)C12` (stereo not drawn), the Potency result in assay [1], in assay [2], in assay [3], in assay [4], in assay [5] and in assay [6] was “inactive” in each case.

Regarding `CC(C)(C)NCCCNC(=O)c1cccc(Br)c1`, the Potency result in assay [1], in assay [2], in assay [3], in assay [4], in assay [5] and in assay [6] was “inactive” throughout.

The record behind these values is PubChem BioAssay (NCATS).
